Most compounds without a hit are left out; they make up all but 19% or so of the library.
Gal4-VP16 FLuc – counter-screen for ROR gamma inhibitors: Gal4-VP16 reporter | Potency, µM (series often up to 53.6 µM), hits mostly inhibitors | 310,000 tested, 3.5% active | Drosophila S2 Gal4-VP16 UAS-luciferase, luminescence, 20 h | AID 2546;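 note: Gal4-VP16 expression switched on by copper sulfate through the metallothionein promoter; nearly all actives have a fitted effect of over 50% in size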
RORgamma inh – blocks mouse ROR gamma transcriptional activity; Drosophila S2 Gal4-RORgamma UAS-luciferase reporter, 20 h; Potency, µM (doses to about 53.6 µM), hits mostly inhibitors; 310,000 tested, 5.4% active; AID 2551; note: nearly all actives have a fitted effect of over 60% in size
Target sequence (P51450 whole entry, looked up, the tested form may be a part): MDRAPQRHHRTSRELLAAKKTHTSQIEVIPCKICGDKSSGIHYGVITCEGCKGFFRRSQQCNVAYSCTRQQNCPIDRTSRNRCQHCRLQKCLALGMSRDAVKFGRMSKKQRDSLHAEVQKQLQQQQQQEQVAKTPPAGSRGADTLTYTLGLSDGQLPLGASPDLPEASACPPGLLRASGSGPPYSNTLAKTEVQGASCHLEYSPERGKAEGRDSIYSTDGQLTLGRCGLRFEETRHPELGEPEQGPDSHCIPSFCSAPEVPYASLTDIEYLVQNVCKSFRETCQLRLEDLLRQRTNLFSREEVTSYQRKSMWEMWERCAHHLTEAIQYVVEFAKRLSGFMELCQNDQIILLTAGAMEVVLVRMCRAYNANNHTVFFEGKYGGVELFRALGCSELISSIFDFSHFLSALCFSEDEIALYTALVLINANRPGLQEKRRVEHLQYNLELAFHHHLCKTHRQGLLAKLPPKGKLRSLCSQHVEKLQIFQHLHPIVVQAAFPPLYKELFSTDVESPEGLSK
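Drosophila Schneider cells stably carrying a metallothionein-driven Gal4 DBD–ROR gamma fusion and a UAS-Photinus luciferase reporter were exposed to compound for 1 hr, then induced with copper sulfate (700 uM final) for 20 hr at ambient temperature before luminescence reading.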
TDP1 block – blocks human tyrosyl-DNA phosphodiesterase 1; AID 485290; Potency, µM (doses to about 130 µM), hits mostly inhibitors; 350,000 tested, 0.28% active; Q9NUW8; recombinant TDP1, AlphaScreen DNA substrate cleavage; note: nearly all actives have a fitted effect of over 40% in size
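Recombinant human Tdp1 (E. coli-expressed, 1 nM final) preincubated with compounds 15 min at room temperature, then 5'-biotin/3'-phosphotyrosine-FITC DNA substrate (15 nM final) added for 5 min. AlphaScreen beads (10 ug/ml final) added 10 min; cleavage lowers signal.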
DT40 TDP1 CPT – growth inhibition of DT40 Tdp1-/-;hTDP1 cells with camptothecin (screen for TDP1 inhibitors); chicken DT40 Tdp1-/-;hTDP1 cells + 20 nM CPT, ATP luminescence, 48 h; 420,000 tested, 12% active; Potency, µM (titrated, usually from 46.2 µM), usual class: inhibitors; AID 686979; note: nearly all actives have a fitted effect of over 55% in size
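Cell growth measured by CellTiter-Glo luminescence after a minimum 48 h, 37 C compound exposure with 20 nM CPT in Tdp1-knockout DT40 cells stably expressing hTDP1, seeded 400/well; qHTS titration format.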
TDP1 cell noCPT – qHTS for Inhibitors of human tyrosyl-DNA phosphodiesterase 1 (TDP1): qHTS in cells in absence of CPT; DT40 Tdp1-/- hTDP1 cells, no CPT, ATP luminescence, 48 h; Potency, µM (titrated, usually from 46.2 µM), actives largely listed as inhibitors; 420,000 tested, 15% active; note: nearly all actives have a fitted effect of over 55% in size
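Seeded 400 DT40-hTDP1 cells/well (vehicle DMSO, no 20 nM CPT); pinned compounds; ≥48 hr at 37 °C; CellTiter-Glo luminescence as viability measure.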
A number is an active result; [ ] = remark or other dose. Calls come from the whole dose curve; as a rule, active = well fitted curve in the direction sought with a large enough effect; inconclusive = small, poorly fitted or top-dose-only effect, or another doubt; inactive = no such curve, though single readings can be large; an effect the other way counts as inactive or inconclusive.

What do the screens show for `COC(=O)Cn1cc(C(=O)c2ccco2)c2ccccc21`?
Gal4-VP16 FLuc: inactive; RORgamma inh: inactive; TDP1 block: inactive; DT40 TDP1 CPT: inactive; TDP1 cell noCPT: inactive

Results for O=c1oc2ccccc2cc1-c1nc(-c2ccccc2)no1 ?
Gal4-VP16 FLuc: 8.9µM; RORgamma inh: 11µM; TDP1 block: inactive; DT40 TDP1 CPT: inactive; TDP1 cell noCPT: inactive

Results for CSc1nc(NCCOCCO)c2sc3nc(-c4ccco4)c4c(c3c2n1)CCC4 ?
Gal4-VP16 FLuc: inactive; RORgamma inh: inactive; TDP1 block: 35µM; DT40 TDP1 CPT: 18µM; TDP1 cell noCPT: 16µM

Results for Cc1csc(=Nc2cccnc2)n1CC1CCCCC1 ?
Gal4-VP16 FLuc: inactive; RORgamma inh: inconclusive; TDP1 block: inactive; DT40 TDP1 CPT: inactive; TDP1 cell noCPT: inactive

What do the screens show for `CN1CCN(S(=O)(=O)c2ccc(Nc3cccc(Cl)c3)c([N+](=O)[O-])c2)CC1`?
TDP1 block: inactive; DT40 TDP1 CPT: inconclusive; TDP1 cell noCPT: 23µM

What do the screens show for `COc1ccc(-n2ccnc2CN2CCCC(CO)(Cc3cccc(OC)c3)C2)cc1` (centres undefined)?
Gal4-VP16 FLuc: inactive; RORgamma inh: 11µM; DT40 TDP1 CPT: inconclusive; TDP1 cell noCPT: 26µM

How did Cc1cc(N2CCN(c3ccc(C(F)(F)F)cc3[N+](=O)[O-])CC2)c2ccccc2n1 do in these assays?
Gal4-VP16 FLuc: inconclusive; RORgamma inh: inactive; TDP1 block: inactive; DT40 TDP1 CPT: inconclusive; TDP1 cell noCPT: 21µM

What do the screens show for `CCOC(=O)[C@H]1[C@H]2COc3ccccc3[C@@H]2N2C(=O)c3cc(Br)ccc3NC(=O)[C@@]12C`?
TDP1 block: inactive; DT40 TDP1 CPT: inactive; TDP1 cell noCPT: inactive

What do the screens show for `O=C(NCCCc1ccncc1)C1CCC(=O)N(Cc2cccc(F)c2)C1` (centres undefined)?
Gal4-VP16 FLuc: inactive; RORgamma inh: inactive; TDP1 block: inactive; DT40 TDP1 CPT: inactive; TDP1 cell noCPT: inactive

Results for O=C(c1cc(C(F)(F)F)cc(C(F)(F)F)c1)N1CCC2(CC1)CN(c1ccccn1)C2 ?
Gal4-VP16 FLuc: 15.8µM; RORgamma inh: inactive; DT40 TDP1 CPT: 4.61µM; TDP1 cell noCPT: 5.17µM

What do the screens show for `CCN(C(=O)CCc1nc(-c2ccc(C)cc2)no1)c1cc(C)ccc1C`?
TDP1 block: inactive; DT40 TDP1 CPT: 18.4µM; TDP1 cell noCPT: 23.1µM

Results for COc1cccc(OCC(=O)N(C)Cc2nc(-c3ccccc3)no2)c1 ?
Gal4-VP16 FLuc: inactive; RORgamma inh: inactive; TDP1 block: inactive; DT40 TDP1 CPT: inactive; TDP1 cell noCPT: inactive

Results for O=C(CN1C(=O)NC2(CCOc3ccccc32)C1=O)Nc1ccc2c(c1)OCCO2 (centres undefined) ?
Gal4-VP16 FLuc: inactive; RORgamma inh: inactive; TDP1 block: inactive; DT40 TDP1 CPT: inactive; TDP1 cell noCPT: inactive

Results for C=C(C)[C@@H]1CC=C(CO)CC1 ?
DT40 TDP1 CPT: inactive; TDP1 cell noCPT: inactive

Results for COc1ccc(C(=O)Oc2cc(C)[nH]c(=O)c2[N+](=O)[O-])c(OC)c1 ?
Gal4-VP16 FLuc: inactive; RORgamma inh: inactive; DT40 TDP1 CPT: inactive; TDP1 cell noCPT: inactive

Results for CC(C)Cn1nc(C(=O)Nc2cccc(S(=O)(=O)N3CCCC3)c2)c2ccccc2c1=O ?
TDP1 block: inactive; DT40 TDP1 CPT: inconclusive; TDP1 cell noCPT: inconclusive

Results for COCCCNC(=O)CCc1nc(-c2ccccc2)no1 ?
Gal4-VP16 FLuc: inactive; RORgamma inh: inconclusive; TDP1 block: inactive; DT40 TDP1 CPT: inactive; TDP1 cell noCPT: inactive

What do the screens show for `C/C(=N\Nc1ncnc2sc(C)c(C)c12)c1ccccn1`?
Gal4-VP16 FLuc: 0.794µM; RORgamma inh: 0.398µM; DT40 TDP1 CPT: 0.103µM; TDP1 cell noCPT: 0.0146µM

How did CCCCCNC(=O)c1cc(S(=O)(=O)N2CCCC2)ccc1F do in these assays?
Gal4-VP16 FLuc: inactive; RORgamma inh: inactive; TDP1 block: inactive; DT40 TDP1 CPT: inconclusive; TDP1 cell noCPT: inactive

What do the screens show for `CCNC(=O)NC(=O)C(C)OC(=O)CCCSc1nc2ccccc2s1` (centres undefined)?
Gal4-VP16 FLuc: 4.5µM; RORgamma inh: inconclusive; TDP1 block: inactive; DT40 TDP1 CPT: inactive; TDP1 cell noCPT: inactive

What do the screens show for `CCc1cccc(NC(=S)Nc2ccc(CN3CCOCC3)cc2)c1`?
Gal4-VP16 FLuc: 20µM; RORgamma inh: 11µM; TDP1 block: inactive; DT40 TDP1 CPT: inactive; TDP1 cell noCPT: inactive

What do the screens show for `CC(C)c1cccc(C(C)C)c1OC(=O)[C@H]1OC(c2ccc(Br)cc2)=C[C@@H]1c1ccc(Br)cc1`?
TDP1 block: inactive; DT40 TDP1 CPT: inconclusive; TDP1 cell noCPT: inconclusive

What do the screens show for `[O-][n+]1ccccc1SSc1cccc[n+]1[O-]`?
Gal4-VP16 FLuc: 0.89µM; RORgamma inh: 0.35µM; TDP1 block: inactive; DT40 TDP1 CPT: 0.11µM; TDP1 cell noCPT: 0.12µM

Results for COC(=O)[C@@]12C[C@@H](CC(=O)N3CCN(C(=O)c4ccco4)CC3)C(=O)N(Cc3ccccc3)C1=CCC(C)(C)C2 ?
DT40 TDP1 CPT: inconclusive; TDP1 cell noCPT: 14.6µM

How did CC1CCCC(NC(=O)COC(=O)c2ccc([N+](=O)[O-])s2)C1C (centres undefined) do in these assays?
TDP1 block: inactive; DT40 TDP1 CPT: inactive; TDP1 cell noCPT: inactive

What do the screens show for `CC(=O)Nc1ccc(S(=O)(=O)N2CCC(NC(=O)c3ccco3)CC2)cc1`?
Gal4-VP16 FLuc: inactive; RORgamma inh: inactive; TDP1 block: inactive; DT40 TDP1 CPT: inactive; TDP1 cell noCPT: inactive

What do the screens show for `O=C(Cc1ccccc1)NCCS(=O)(=O)N1CCN(c2ccccc2)CC1`?
TDP1 block: inactive[0.505 µM]; DT40 TDP1 CPT: inactive; TDP1 cell noCPT: inactive

What do the screens show for `O=C(/C(=C(\O)c1ccccc1)c1ncc[nH]1)c1ccccc1`?
Gal4-VP16 FLuc: inconclusive; RORgamma inh: 13µM; TDP1 block: inactive; DT40 TDP1 CPT: inactive; TDP1 cell noCPT: inactive

Results for CCCOc1cccc(-c2nc3ccccc3c(=O)o2)c1 ?
Gal4-VP16 FLuc: inactive; RORgamma inh: inactive; TDP1 block: inactive; DT40 TDP1 CPT: inconclusive; TDP1 cell noCPT: inconclusive

How did COc1cccc(-c2nc(CS(=O)(=O)CC(=O)NCc3ccccc3OC)c(C)o2)c1 do in these assays?
Gal4-VP16 FLuc: inactive; RORgamma inh: inconclusive; TDP1 block: inactive; DT40 TDP1 CPT: inconclusive; TDP1 cell noCPT: 18µM

How did CC(C)Oc1ccc(CNC(=O)Cc2ccc(NC(=O)N3CCSc4ncccc43)cc2)cc1 do in these assays?
TDP1 block: inactive; DT40 TDP1 CPT: 16µM; TDP1 cell noCPT: 16µM

Results for CCOC(=O)c1ccc(N2C(=O)c3n[nH]c(-c4ccco4)c3C2c2ccc([N+](=O)[O-])cc2)cc1 (centres undefined) ?
Gal4-VP16 FLuc: inactive; RORgamma inh: inactive[10 µM]; TDP1 block: inactive; DT40 TDP1 CPT: 23µM; TDP1 cell noCPT: 12µM

What do the screens show for `COc1ccc2[nH]c3c(c2c1)CCN1C(=O)C(CC(=O)NCc2cccc(C(F)(F)F)c2)C[C@H](C(=O)N2CCCCC2)[C@@]31CCc1ccccc1` (some centres undefined)?
TDP1 block: inactive; DT40 TDP1 CPT: 16µM; TDP1 cell noCPT: inconclusive

How did CCOc1ccc(N(C)C(=O)C2CCN(S(=O)(=O)c3c(C)noc3/C=C/c3ccc(C)cc3)CC2)cc1 do in these assays?
TDP1 block: inactive; DT40 TDP1 CPT: 4.11µM; TDP1 cell noCPT: 5.8µM

Source: PubChem BioAssay
